Here are results for 63 compounds from PubChem BioAssay AID1463 (National Center for Advancing Translational Sciences (NCATS), 2008).

Among all 280,000 compounds or so, about 2,600 (0.93%) were called active. A call without a number means that no potency is given here. Another 8% or so got no clear call; they are omitted. Calls come from the whole dose curve; as a rule, active = well fitted curve in the direction sought with a large enough effect; inconclusive = small, poorly fitted or top-dose-only effect; inactive = flat fitted curve, though single readings scatter. Only a selection was taken, and actives are over-represented in it overall.
Potency is the fitted concentration of half-maximal effect; tags give direction and shape of the fitted curve or compound fluorescence and quenching.

This test is described as follows: Counterscreen qHTS for Inhibitors of Tau Fibril Formation, Fluorescence Polarization. Note: nearly all actives have a fitted effect of over 55% in size. To be noted: tau K18 P301L (four-repeat tau fragment) Alexa594 fluorescence, heparin fibrillization; series mostly up to 57.7 µM. The gist of the method:
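Human K18 P301L tau (15 uM unlabeled plus 0.24 uM Alexa 594-labeled, final) in 100 mM sodium acetate pH 7 was mixed with compound and 20 uM heparin and incubated 6 hr at 37 C.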
For `CCOc1ccc(-c2nc(N)ncc2-c2ccccc2OC)c(O)c1`, the Potency result was “inactive”. For the compound `COc1ccccc1CN1CCC(CNC(=O)c2cnn(-c3ccccc3Cl)c2C2CCN(C(=O)OC(C)(C)C)CC2)CC1`, the Potency entry is “inactive”. Next, `COc1ccc(OC)c(CNC(=O)c2c3c(nc4ccccc24)C(=O)N(C2CCCCC2)C3)c1`: “inactive”; `CC(C)S(=O)(=O)c1oc(-c2ccc(F)cc2)nc1S(=O)(=O)c1ccc(F)cc1`: “inactive”; `S=C(NCCc1ccccc1)N1CCCCC1`: “inactive”. As for `N#C/C(=C/c1ccc(-c2ccccc2[N+](=O)[O-])o1)C(=O)NCCN1CCCCC1`, the Potency result is “inactive”. For `CCOc1ccccc1Oc1cn[nH]c1-c1ccc(OC)cc1O`, the Potency is 12.6 µM [quencher] (active). As for `Cc1ccc(S(=O)(=O)Nc2nc3ccccc3s2)cc1[N+](=O)[O-]`, the Potency entry is “inactive”. On to `NS(=O)(=O)c1ccc(NC(=S)NC(=O)c2cccc(Br)c2)cc1`, for which the Potency result was “inactive”. In the case of `Cc1cccc(NC(=O)c2cccc(C(F)(F)F)c2)c1`, the Potency result is “inactive”.

In the case of `COc1ccc(OC)c(-c2nc(C(N)=O)c3c(n2)n(-c2ccc4c(c2)OCO4)c(=O)n3C)c1`, the Potency entry was “inactive”. For `COc1ccc(-c2csc(NC(=O)COC(=O)c3ccc(Br)o3)n2)cc1`, the Potency entry is “inactive”. Consider `O=C(Nc1ccc2nccnc2c1)c1ccco1`, for which the Potency result was “inactive”. For the compound `COc1cccc(C(=O)N(Cc2cccc(Cl)c2)Cc2ccco2)c1`, the Potency entry was “inactive”. Under `Cc1ccc(-c2csc(-c3c[nH]c4ccccc34)n2)cc1` stands 7.08 µM [quencher] (active); under `CN1C(=O)C(CC(=O)Nc2ccccc2)S/C1=N/c1nccs1` (stereo not drawn), “inactive”. For `Fc1ccc(C(Nc2ccc(Cl)c(C(F)(F)F)c2)c2nnc(-c3ccccc3)o2)cc1` (stereo not drawn), the Potency result is “inactive”.

As to `O=C(Nc1ccc(S(=O)(=O)N2CCC(c3nc4ccccc4s3)CC2)cc1)c1ccccc1F`, the Potency entry is “inactive”. Next, `CCNc1nc(NCC)nc(N/N=C/c2ccc(O)c(OC)c2)n1`: “inactive”; `CCc1ccccc1NC(=O)c1sc2nc3c(cc2c1N)CN(Cc1ccccc1)CC3`: “inactive”; `COc1ccc(NC(=O)Nc2ccc3nsnc3c2)cc1`: 15.8 µM [quencher] (active). For `COc1ccc(Cl)cc1NC(=O)CCN1CCOCC1`, the Potency result is “inactive”. In the case of `Cc1ccccc1CSc1nc2c([nH]c3ccccc32)c(=O)n1C`, the Potency result is “inactive”. Regarding `Cc1nn(Cc2ccc(F)cc2)c(C)c1NC(=O)c1cc(CC(C)C)on1`, the Potency result was “inactive”. For the compound `O=C(Nc1nc(-c2ccc(-c3ccccc3)cc2)cs1)c1cnccn1`, the Potency result was “inactive”. Under `COc1ccc(/C=N/Nc2nc3ccccc3o2)cc1OC` stands “inactive”; under `COc1cc(/C=N\Nc2nc(-c3cccs3)c(NC(C)=O)s2)ccc1O`, 17.8 µM [quencher] (active); under `O=C(Nc1ccncc1)c1cc2ccccc2o1`, “inactive”.

For `Cc1cc(C)c(NC(=O)CN2C(=O)c3cccnc3Oc3ccc(Cl)cc32)c(C)c1`, the Potency entry is “inactive”.

Turning to `Cc1ccc2c(=O)c(C(=O)c3ccc(Cl)cc3)cn(CC(=O)NC3CCCCC3)c2n1`, the Potency result was “inactive”. As for `O=C(Cc1ccc(Cl)cc1)NCC(c1cccs1)S(=O)(=O)c1ccc(Cl)cc1` (stereo not drawn), the Potency result was “inactive”. Regarding `O=C(NCCc1ccccc1)c1cnc2sc(N3CCCC3)nn2c1=O`, the Potency entry was “inactive”. Next, `O=C(Nc1cccc(Cl)c1)Nc1ccccc1NS(=O)(=O)c1cccs1`: 11.2 µM [quencher] (active); `CCCN1CN=C(NS(=O)(=O)c2ccc(NC(C)=O)cc2)NC1`: “inactive”; `CN(C)CCCn1c(-c2ccc(Cl)cc2)csc1=Nc1ccccc1`: “inactive”. Consider `CCc1ccc(NC(=O)N2CCN(C(=O)c3nsc4ccccc34)CC2)cc1`, for which the Potency entry was “inactive”. As to `Cn1c(=O)c2c(nc(SCC(=O)Nc3ccc(F)cc3)n2Cc2ccccc2)n(C)c1=O`, the Potency entry was “inactive”. As to `COC(=O)CSc1nccc(-c2cccs2)n1`, the Potency entry is “inactive”. As to `COc1cc(/C=N/Nc2nc3ccccc3s2)ccc1O`, the Potency was 12.6 µM [quencher] (active). For the compound `c1cnc(Nc2nc(-c3ccc4ccccc4c3)cs2)nc1`, the Potency entry is “inactive”.

On to `CN(C)CCCNC(=O)c1ccc2[nH]c3ccccc3c2c1`, for which the Potency entry is “inactive”.

Turning to `COc1cccc(NC(=O)Nc2nnc(N3CCCCC3C)s2)c1` (stereo not drawn), the Potency is 12.6 µM [quencher] (active).

Consider `CCOc1ccccc1C(=O)NCc1ccc2c(c1)CCN2C(=O)c1ccc(F)cc1`, for which the Potency result is “inactive”. As for `COc1ccc(-c2cn3nc(N4CCC(C(=O)Nc5cccc(C)c5C)CC4)sc3n2)cc1`, the Potency entry was “inactive”. In the case of `CC(=O)COc1ccc2c(-c3ccccc3)cc(=O)oc2c1`, the Potency result is “inactive”.

Take `COc1ccccc1CNC(=O)c1ccc(-n2c(C)cc3c2CCCC3)cc1`: the Potency entry is “inactive”. For the compound `CCCc1cc(-c2nc(-c3ccc(C)cc3)cs2)ccn1`, the Potency entry is “inactive”. For the compound `Cc1cccc(NC(=S)NCCN(C2CCCCC2)C2CCCC2)c1`, the Potency result was “inactive”. Under `O=[N+]([O-])c1cc(Br)c(O)c(/C=N/Nc2nc3ccccc3s2)c1` stands 7.94 µM [quencher] (active); under `CCc1ccc(CN(Cc2ccco2)C(=O)COc2ccc(Cl)c(C)c2)cc1`, “inactive”.

On to `COc1ccc(-c2[nH]ncc2CN(C)Cc2c(C)n[nH]c2C)c(OC)c1`, for which the Potency result was “inactive”. Consider `O=C(CCCN1C(=O)/C(=C/c2ccccc2)SC1=S)Nc1ccc(O)cc1`, for which the Potency was 25.1 µM [quencher] (active). Under `CCCN(C(=O)Cn1ncc2c([nH]c3ccc(C)cc32)c1=O)c1ccccc1C` stands “inactive”. In the case of `O=C1c2ccccc2C2=Nc3ccccc3SC(c3ccccc3F)C12` (stereo not drawn), the Potency is 5.62 µM [quencher] (active). As to `CCOc1ccc(NC(=O)c2ncoc2-c2ccco2)cc1`, the Potency result is “inactive”. Next, `CNC(=O)c1ccc(NC(=O)c2cccc(C(F)(F)F)c2)cc1`: “inactive”.

With `NS(=O)(=O)c1ccc(Nc2nc(-c3ccccc3)cs2)cc1`, the Potency was 15.8 µM [quencher] (active).

With `COc1ccc(/C=N\NC(=O)c2sc(N)nc2C)cc1OC`, the Potency result is “inactive”. In the case of `Cc1ccc(-c2csc(NC(=O)c3cnccn3)n2)cc1C`, the Potency result was “inactive”. Turning to `COc1ccc(CCNC(=O)c2nn(C)c3c2CSc2ccccc2-3)cc1OC`, the Potency was 10 µM [quencher] (active). Under `CC(=O)Nc1nc(C)c(-c2csc(Nc3ccc(S(N)(=O)=O)cc3)n2)s1` stands “inactive”; under `COc1cc(/C=N/NC(=O)CCc2n[nH]c(=O)[nH]c2=O)ccc1O`, “inactive”; under `CCOC(=O)c1ccc(NC(=O)CCS(=O)(=O)c2ccc(C)cc2)cc1`, “inactive”.
